Where a name gives a salt, the structure may show the parent alone. ± gives the standard deviation of the averaged measurements.
Tested on: E. coli TESEC Mtb Asd
Assay: growth (OD600 after 10 h); higher = more growth (less inhibition)
Details: arabinose induction (level): High; compound 0.1 mM; raw OD600 reference: median of DMSO wells 0.331, cell-free background 0.041
Protocol: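 TESEC E. coli strains in which the native enzyme is deleted and replaced by arabinose-inducible Mtb Asd, DapB, CysH or TrpD, each grown in its selective medium. Strains were screened against the Prestwick library at 0.1 mM and 1% DMSO in 384-well format at low and high arabinose induction. Growth is read as OD600 after 10 h in triplicate.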

SMILES	growth
O=C1OC(CN2CCOCC2)CN1/N=C/c1ccc([N+](=O)[O-])o1 (centres undefined) [Furaltadone hydrochloride]	0.0534 ± 0.0031
CN(C)CCCN1c2ccccc2CCc2ccccc21 [Imipramine hydrochloride]	0.164 ± 0.026
CCOC(=O)O[C@]1(C(=O)OCCl)CC[C@H]2[C@@H]3CCC4=CC(=O)C=C[C@]4(C)[C@H]3[C@@H](O)C[C@@]21C [Loteprednol etabonate]	0.24 ± 0.019
CCCNC(C)C(=O)Nc1ccccc1C (centres undefined) [Prilocaine hydrochloride]	0.322 ± 0.093
NS(=O)(=O)c1cc2c(cc1Cl)NCNS2(=O)=O [Hydrochlorothiazide]	0.367 ± 0.053
Cc1cc2c(s1)Nc1ccccc1N=C2N1CCN(C)CC1 [Olanzapine]	0.305 ± 0.043
Nc1ccc(C(=O)O)c(O)c1 [4-aminosalicylic acid]	0.222 ± 0.024
CC(=O)Oc1ccc(C(c2ccc(OC(C)=O)cc2)c2ccccn2)cc1 [Bisacodyl]	0.354 ± 0.011
CN(Cc1cnc2nc(N)nc(N)c2n1)c1ccc(C(=O)N[C@@H](CCC(=O)O)C(=O)O)cc1 (racemic) [Amethopterin (R,S)]	0.213 ± 0.024
CC(C(=O)O)c1ccc(C(=O)c2ccccc2)s1 (centres undefined) [Tiaprofenic acid]	0.386 ± 0.077
Nc1c2ccccc2nc2ccccc12 [Aminacrine]	0.0581 ± 0.016
CCCC(CCC)C(=O)O [Valproic acid]	0.416 ± 0.018
Cc1[nH]cnc1CN1CCc2c(c3ccccc3n2C)C1=O [Alosetron hydrochloride]	0.287 ± 0.076
CN(C)c1nc(N(C)C)nc(N(C)C)n1 [Altretamine]	0.475 ± 0.017

From the supplement of paper PMC9262897, “Low-cost anti-mycobacterial drug discovery using engineered E. coli” (Nature Communications, 2022)
